# Test results from PubChem BioAssay (NCATS).
# Inconclusive results are not listed. Entries that show only a call come without a potency. Unmarked numbers belong to inactive results. Activity calls are given as the source filed them. Calls follow the shape of the dose curve; as a rule, active = well fitted curve in the direction sought with a large enough effect; inconclusive = small, poorly fitted or top-dose-only effect, or another doubt; inactive = no such curve, though single readings can be large; an effect the other way counts as inactive or inconclusive.
# What was measured:
# [1] = qHTS of pediatric cancer cell lines to identify multiple opportunities for drug repurposing: Primary screen for TC32 cells (AID 1347089); also: nearly all actives have a fitted effect of over 60% in size; also: potency is read from the fitted curve at half-maximal effect
# Summary of the method: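 Measured quantity: luminescence from CellTiter-Glo, reflecting metabolically active TC32 cells following 48 h of compound. Curves came straight from multi-point titrations, with 8 or 11 points in primary and 11 in confirmatory screening.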
# [2] = qHTS of pediatric cancer cell lines to identify multiple opportunities for drug repurposing: Primary screen for DAOY cells (AID 1347090); also: nearly all actives have a fitted effect of over 55% in size; also: potency is read from the fitted curve at half-maximal effect; as to activity change, negative = cytotoxic: series mostly up to about 46 µM
# Summary of the method: (§1)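 Eight- or eleven-point concentration series, 48 h treatment at 37 degrees C in growth media; readout CellTiter-Glo luminescence. Potency and efficacy were taken from the concentration-response curves.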
# [3] = qHTS of pediatric cancer cell lines to identify multiple opportunities for drug repurposing: Primary screen for SJ-GBM2 cells (AID 1347091); also: potency is read from the fitted curve at half-maximal effect
# Summary of the method: as §1
# [4] = qHTS of pediatric cancer cell lines to identify multiple opportunities for drug repurposing: Primary screen for A673 cells (AID 1347092); also: nearly all actives have a fitted effect of over 45% in size; also: potency is read from the fitted curve at half-maximal effect
# Summary of the method: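 Cells are plated, rested 5 h, dosed by pintool, incubated 48 h, then lysed with CellTiter-Glo and read by luminescence. DMSO is the neutral control; bortezomib at 2.3 uM final is the positive control.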
# [5] = qHTS of pediatric cancer cell lines to identify multiple opportunities for drug repurposing: Primary screen for SK-N-MC cells (AID 1347093); also: potency is read from the fitted curve at half-maximal effect; as to activity change, negative = cytotoxic: series mostly up to about 46 µM
# Summary of the method: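 Metabolically active cells were quantified by ATP-dependent luminescence (CellTiter-Glo, 15 min at room temperature) following 48 h treatment. Cells had been plated at 500-1,000 per well and settled for 5 h beforehand.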
# [6] = qHTS of pediatric cancer cell lines to identify multiple opportunities for drug repurposing: Primary screen for BT-37 cells (AID 1347094); also: potency is read from the fitted curve at half-maximal effect; as to activity change, negative = cytotoxic: series mostly up to about 57 µM
# Summary of the method: (§2)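 Quantitative HTS format: each compound titrated (MIPE 11 points from 0.78 nM, NPC 8 points from 0.59 nM) onto cells plated 5 hours earlier. After 48 h at 37 degrees C, CellTiter-Glo luminescence was recorded.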
# [7] = qHTS of pediatric cancer cell lines to identify multiple opportunities for drug repurposing: Primary screen for NB-EBc1 cells (AID 1347095)
# Summary of the method: as §2
# [8] = qHTS of pediatric cancer cell lines to identify multiple opportunities for drug repurposing: Primary screen for Saos-2 cells (AID 1347097); also: nearly all actives have a fitted effect of over 40% in size; also: potency is read from the fitted curve at half-maximal effect
# Summary of the method: as §2
# [9] = qHTS of pediatric cancer cell lines to identify multiple opportunities for drug repurposing: Primary screen for SK-N-SH cells (AID 1347098); also: nearly all actives have a fitted effect of over 65% in size; also: potency is read from the fitted curve at half-maximal effect;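 as to activity change, negative = cytotoxic: DMSO served as neutral control and bortezomib at 2.3 µM as positive control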
# Summary of the method: (§3)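 Cells (500-1,000/well) rested 5 h, then received compounds for 48 h; metabolically active cells were measured by CellTiter-Glo luminescence. Final concentrations spanned up to 46 µM (MIPE, 11-point) or 0.59 nM-46 µM (NPC, 8-point) in primary screens, 11-point in follow-ups.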
# [10] = qHTS of pediatric cancer cell lines to identify multiple opportunities for drug repurposing: Primary screen for NB1643 cells (AID 1347099); also: nearly all actives have a fitted effect of over 50% in size; also: potency is read from the fitted curve at half-maximal effect
# Summary of the method: as §2
# [11] = qHTS of pediatric cancer cell lines to identify multiple opportunities for drug repurposing: Primary screen for LAN-5 cells (AID 1347100); also: potency is read from the fitted curve at half-maximal effect
# Summary of the method: (§4)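 Cells (500-1,000/well) in growth media were settled 5 h at 37 degrees C, then given compounds for 48 h. Viability was read as CellTiter-Glo luminescence. Primary runs used MIPE at 11 points (0.78 nM-46 µM) and NPC at 8 points (0.59 nM-46 µM); follow-ups used 11 points.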
# [12] = qHTS of pediatric cancer cell lines to identify multiple opportunities for drug repurposing: Primary screen for BT-12 cells (AID 1347101); also: nearly all actives have a fitted effect of over 25% in size; also: potency is read from the fitted curve at half-maximal effect
# Summary of the method: as §3
# [13] = qHTS of pediatric cancer cell lines to identify multiple opportunities for drug repurposing: Primary screen for Rh18 cells (AID 1347102); also: nearly all actives have a fitted effect of over 65% in size; also: potency is read from the fitted curve at half-maximal effect
# Summary of the method: as §4
# [14] = qHTS of pediatric cancer cell lines to identify multiple opportunities for drug repurposing: Primary screen for OHS-50 cells (AID 1347103); also: nearly all actives have a fitted effect of over 40% in size; also: potency is read from the fitted curve at half-maximal effect
# Summary of the method: as §3
# [15] = qHTS of pediatric cancer cell lines to identify multiple opportunities for drug repurposing: Primary screen for RD cells (AID 1347104); also: nearly all actives have a fitted effect of over 55% in size; also: potency is read from the fitted curve at half-maximal effect
# Summary of the method: as §2
# [16] = qHTS of pediatric cancer cell lines to identify multiple opportunities for drug repurposing: Primary screen for MG 63 (6-TG R) cells (AID 1347105); also: nearly all actives have a fitted effect of over 50% in size; also: potency is read from the fitted curve at half-maximal effect
# Summary of the method: as §2
# [17] = qHTS of pediatric cancer cell lines to identify multiple opportunities for drug repurposing: Primary screen for control Hh wild type fibroblast cells (AID 1347106);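 also: series mostly up to about 46 µM; a drop in luminescence marks cytotoxicity and a rise apparent proliferation; nearly all actives have a fitted effect of over 55% in size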
# Summary of the method: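 Viability after 48 h compound treatment at 37C, 500-1,000 cells/well, read as ATP luminescence with CellTiter-Glo. Primary screens used 11-point (MIPE, 0.78 nM-46 µM) or 8-point (NPC, 0.59 nM-46 µM) final concentrations; follow-up screens used 11-point dilutions.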
# [18] = qHTS of pediatric cancer cell lines to identify multiple opportunities for drug repurposing: Primary screen for U-2 OS cells (AID 1347096); also: nearly all actives have a fitted effect of over 50% in size; also: potency is read from the fitted curve at half-maximal effect
# Summary of the method: as §4
smiles,measurement,setting,value
NC(CS)C(=O)O (stereo not drawn),Potency,[1],inactive
same,Potency,[2],inactive
same,Potency,[3],inactive
same,Potency,[4],inactive
same,Potency,[5],inactive
same,Potency,[6],inactive
same,Potency,[7],inactive
same,Potency,[8],inactive
same,Potency,[9],inactive
same,Potency,[10],inactive
same,Potency,[11],inactive
same,Potency,[12],inactive
same,Potency,[13],inactive
same,Potency,[14],inactive
same,Potency,[15],inactive
same,Potency,[16],inactive
same,Potency,[17],inactive
CC(C)COC(=O)c1ccc(N)cc1,Potency,[1],inactive
same,Potency,[2],inactive
same,Potency,[3],inactive
same,Potency,[4],inactive
same,Potency,[5],inactive
same,Potency,[6],inactive
same,Potency,[7],inactive
same,Potency,[18],inactive
same,Potency,[8],inactive
same,Potency,[10],inactive
same,Potency,[11],inactive
same,Potency,[12],inactive
same,Potency,[13],inactive
same,Potency,[14],inactive
same,Potency,[15],inactive
same,Potency,[16],inactive
same,Potency,[17],inactive
CN(C)CCOc1ccccc1Cc1ccccc1,Potency,[1],inactive
same,Potency,[2],inactive
same,Potency,[3],inactive
same,Potency,[4],inactive
same,Potency,[5],inactive
same,Potency,[6],inactive
same,Potency,[7],inactive
same,Potency,[18],inactive
same,Potency,[8],inactive
same,Potency,[10],inactive
same,Potency,[11],inactive
same,Potency,[12],inactive
same,Potency,[13],inactive
same,Potency,[15],inactive
same,Potency,[16],inactive
same,Potency,[17],inactive
CN=C(NC#N)NCCSCc1csc(N=C(N)N)n1,Potency,[1],inactive
same,Potency,[2],inactive
same,Potency,[3],inactive
same,Potency,[4],inactive
same,Potency,[5],inactive
same,Potency,[6],inactive
same,Potency,[7],inactive
same,Potency,[8],inactive
same,Potency,[9],inactive
same,Potency,[10],inactive
same,Potency,[11],inactive
same,Potency,[12],inactive
same,Potency,[13],inactive
same,Potency,[14],inactive
same,Potency,[15],inactive
same,Potency,[16],inactive
same,Potency,[17],inactive
O=C(CCCN1CCC(O)(c2ccc(Br)cc2)CC1)c1ccc(F)cc1,Potency,[1],inactive
same,Potency,[2],inactive
same,Potency,[3],21.1 µM (active)
same,Potency,[4],inactive
same,Potency,[5],inactive
same,Potency,[6],0.001 µM (active)
same,Potency,[7],inactive
same,Potency,[18],inactive
same,Potency,[8],inactive
same,Potency,[9],inactive
same,Potency,[10],0.0237 µM (active)
same,Potency,[11],inactive
same,Potency,[15],inactive
same,Potency,[16],inactive
same,Potency,[17],inactive
COc1ccc(OC)c(C(O)CNC(=O)CN)c1 (stereo not drawn),Potency,[1],inactive
same,Potency,[2],inactive
same,Potency,[3],inactive
same,Potency,[4],inactive
same,Potency,[5],inactive
same,Potency,[6],inactive
same,Potency,[18],inactive
same,Potency,[8],inactive
same,Potency,[9],inactive
same,Potency,[10],inactive
same,Potency,[11],inactive
same,Potency,[12],inactive
same,Potency,[13],inactive
same,Potency,[14],inactive
same,Potency,[15],inactive
same,Potency,[16],inactive
same,Potency,[17],inactive
O=C(O)CCCCC(=O)O,Potency,[1],inactive
same,Potency,[2],inactive
same,Potency,[3],inactive
same,Potency,[4],inactive
same,Potency,[5],inactive
same,Potency,[6],inactive
same,Potency,[7],inactive
same,Potency,[8],inactive
same,Potency,[9],inactive
same,Potency,[10],inactive
same,Potency,[11],inactive
same,Potency,[13],inactive
same,Potency,[14],inactive
same,Potency,[15],inactive
same,Potency,[16],inactive
same,Potency,[17],inactive
O=C(O)CNC(=O)c1ccccc1,Potency,[1],inactive
same,Potency,[2],inactive
same,Potency,[3],inactive
same,Potency,[4],inactive
same,Potency,[5],inactive
same,Potency,[6],inactive
same,Potency,[7],inactive
same,Potency,[8],inactive
same,Potency,[9],inactive
same,Potency,[10],inactive
same,Potency,[11],inactive
same,Potency,[12],inactive
same,Potency,[13],inactive
same,Potency,[14],inactive
same,Potency,[15],inactive
same,Potency,[16],inactive
same,Potency,[17],inactive
CCn1cc(C(=O)O)c(=O)c2cnc(N3CCCC3)nc21,"activity change, negative = cytotoxic",[1],4.83% [at 9.17 µM]
same,"activity change, negative = cytotoxic",[2],-3.72% [at 9.22 µM]
same,"activity change, negative = cytotoxic",[3],-2.71% [at 9.22 µM]
same,"activity change, negative = cytotoxic",[4],-17.7% [at 9.22 µM]
same,"activity change, negative = cytotoxic",[5],-9.99% [at 9.22 µM]
same,"activity change, negative = cytotoxic",[6],0.276% [at 11.5 µM]
same,"activity change, negative = cytotoxic",[7],-3.37% [at 9.22 µM]
same,"activity change, negative = cytotoxic",[18],4.46% [at 9.22 µM]
same,"activity change, negative = cytotoxic",[8],0.0364% [at 9.22 µM]
same,"activity change, negative = cytotoxic",[10],1.66% [at 9.22 µM]
same,"activity change, negative = cytotoxic",[11],-2.09% [at 9.22 µM]
same,"activity change, negative = cytotoxic",[12],1.9% [at 11.5 µM]
same,"activity change, negative = cytotoxic",[13],15.8% [at 9.22 µM]
same,"activity change, negative = cytotoxic",[14],-0.536% [at 11.5 µM]
same,"activity change, negative = cytotoxic",[15],-0.58% [at 9.22 µM]
same,"activity change, negative = cytotoxic",[16],-14.9% [at 9.22 µM]
same,"activity change, negative = cytotoxic",[17],4.15% [at 9.22 µM]
CC(C)n1nc(-c2cc3cc(O)ccc3[nH]2)c2c(N)ncnc21,Potency,[1],2.1 µM (active)
same,Potency,[2],4.22 µM (active)
same,Potency,[3],0.596 µM (active)
same,Potency,[4],10.6 µM (active)
same,Potency,[5],0.299 µM (active)
same,Potency,[6],1.1 µM (active)
same,Potency,[18],13.3 µM (active)
same,Potency,[8],4.22 µM (active)
same,Potency,[9],12.2 µM (active)
same,Potency,[10],21.1 µM (active)
same,Potency,[11],8.41 µM (active)
same,Potency,[12],1.23 µM (active)
same,Potency,[13],6.68 µM (active)
same,Potency,[14],0.437 µM (active)
same,Potency,[15],8.41 µM (active)
same,Potency,[16],1.68 µM (active)
CC1(C)O[C@@H]2C[C@H]3[C@@H]4C[C@H](F)C5=CC(=O)C=C[C@]5(C)[C@H]4[C@@H](O)C[C@]3(C)[C@]2(C(=O)CO)O1,Potency,[1],inactive
same,Potency,[2],inactive
same,Potency,[3],inactive
same,Potency,[4],inactive
same,Potency,[5],inactive
same,Potency,[6],inactive
same,Potency,[7],inactive
same,Potency,[18],inactive
same,Potency,[9],inactive
same,Potency,[10],inactive
same,Potency,[11],inactive
same,Potency,[13],inactive
same,Potency,[14],inactive
same,Potency,[15],inactive
same,Potency,[16],inactive
same,Potency,[17],inactive
COc1ccc(C2C(=O)c3ccccc3C2=O)cc1,Potency,[1],inactive
same,Potency,[2],inactive
same,Potency,[3],inactive
same,Potency,[4],inactive
same,Potency,[5],inactive
same,Potency,[6],inactive
same,Potency,[18],inactive
same,Potency,[8],inactive
same,Potency,[9],inactive
same,Potency,[10],inactive
same,Potency,[11],inactive
same,Potency,[12],inactive
same,Potency,[13],inactive
same,Potency,[14],inactive
same,Potency,[15],inactive
same,Potency,[16],inactive
same,Potency,[17],inactive
